Data reported in PubChem BioAssay (Tox21).
Inconclusive results are not listed. The source made the active and inactive calls. The call rests on the fitted dose curve; in most records, active means well fitted curve in the direction sought with a large enough effect in the repeat runs; inconclusive means weak or mixed curves; inactive means no such curve, though single readings can be large; an effect the other way counts as inactive or inconclusive.

How the values were obtained:
[1] = A CellTox Green Cytotoxicity Assay to monitor cytotoxicity in HEK293 cells - 40 hour (AID 1224871); further: nearly all actives have a fitted effect of over 45% in size; further: potency means the concentration at half of the fitted maximal effect
Procedure, shortened: (§1)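 Tox21 screen in HEK293: membrane-impermeant cyanine dye fluoresces on binding dead-cell DNA; compound pinned 5 h post-seeding, plates held at 37 C, signal read repeatedly through 40 h.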

[2] = qHTS RealTime-Glo MT Cell Viability Assay in HEK293 cells - 16 hour (AID 1224872); further: nearly all actives have a fitted effect of over 50% in size; further: potency means the concentration at half of the fitted maximal effect
Procedure, shortened: (§2)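 Assay medium contained NanoLuc luciferase plus cell-permeant prosubstrate, added with HEK293 cells at 600 cells/well. After 5 h at 37 C/5% CO2 compounds were added; plates stayed at 37 C for 40 h with serial luminescence reads.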

[3] = qHTS RealTime-Glo MT Cell Viability Assay in HEK293 cells - 40 hour (AID 1224874); settings: RealTime-Glo luminescence; max response: hits give low values; further: nearly all actives have a fitted effect of over 50% in size; further: potency means the concentration at half of the fitted maximal effect
Procedure, shortened: (§3)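 HEK293 + NanoLuc + prosubstrate, 600 cells/well; 5 h, 37 C/5% CO2; compound 23 nL in DMSO by pintool; 37 C; luminescence read at 0, 8, 16, 24, 32 and 40 h time points.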

[4] = A CellTox Green Cytotoxicity Assay to monitor cytotoxicity in HepG2 cells - 16 hour (AID 1224876); further: nearly all actives have a fitted effect of over 45% in size; further: potency means the concentration at half of the fitted maximal effect
Procedure, shortened: (§4)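 Measurements at 0, 8, 16, 24, 32 and 40 h of treatment captured CellTox Green fluorescence in HepG2 cells that had been co-plated with reagent and preincubated 5 h at 37 C/5% CO2.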

[5] = qHTS RealTime-Glo MT Cell Viability Assay in HepG2 cells - 32 hour (AID 1224877); further: nearly all actives have a fitted effect of over 55% in size; further: potency means the concentration at half of the fitted maximal effect
Procedure, shortened: (§5)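 qHTS, HepG2, 600 cells/well, RealTime-Glo (NanoLuc + prosubstrate) added with cells; 5 h preincubation; DMSO compound addition; 37 C; luminescence at 0/8/16/24/32/40 h.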

[6] = A CellTox Green Cytotoxicity Assay to monitor cytotoxicity in HepG2 cells - 24 hour (AID 1224878); further: nearly all actives have a fitted effect of over 45% in size; further: potency means the concentration at half of the fitted maximal effect
Procedure, shortened: as §4

[7] = A CellTox Green Cytotoxicity Assay to monitor cytotoxicity in HepG2 cells - 40 hour (AID 1224879); further: nearly all actives have a fitted effect of over 40% in size; further: potency means the concentration at half of the fitted maximal effect
Procedure, shortened: as §4

[8] = qHTS RealTime-Glo MT Cell Viability Assay in HEK293 cells - 0 hour (AID 1224880); further: top concentration of the series differs between compounds; nearly all actives have a fitted effect of over 45% in size
Procedure, shortened: as §3

[9] = A CellTox Green Cytotoxicity Assay to monitor cytotoxicity in HEK293 cells - 32 hour (AID 1224881); further: nearly all actives have a fitted effect of over 40% in size; further: potency means the concentration at half of the fitted maximal effect
Procedure, shortened: as §1

[10] = A CellTox Green Cytotoxicity Assay to monitor cytotoxicity in HepG2 cells - 0 hour (AID 1224882); further: nearly all actives have a fitted effect of over 35% in size
Procedure, shortened: as §4

[11] = A CellTox Green Cytotoxicity Assay to monitor cytotoxicity in HepG2 cells - 32 hour (AID 1224883); further: nearly all actives have a fitted effect of over 50% in size; further: potency means the concentration at half of the fitted maximal effect
Procedure, shortened: as §4

[12] = A CellTox Green Cytotoxicity Assay to monitor cytotoxicity in HEK293 cells - 8 hour (AID 1224884); further: nearly all actives have a fitted effect of over 35% in size; further: potency means the concentration at half of the fitted maximal effect
Procedure, shortened: as §1

[13] = qHTS RealTime-Glo MT Cell Viability Assay in HepG2 cells - 16 hour (AID 1224885); further: nearly all actives have a fitted effect of over 50% in size; further: potency means the concentration at half of the fitted maximal effect
Procedure, shortened: as §5

[14] = qHTS RealTime-Glo MT Cell Viability Assay in HEK293 cells - 24 hour (AID 1224886); further: nearly all actives have a fitted effect of over 50% in size; further: potency means the concentration at half of the fitted maximal effect
Procedure, shortened: as §2

[15] = A CellTox Green Cytotoxicity Assay to monitor cytotoxicity in HEK293 cells - 16 hour (AID 1224888); further: nearly all actives have a fitted effect of over 35% in size; further: potency means the concentration at half of the fitted maximal effect
Procedure, shortened: as §1

[16] = qHTS RealTime-Glo MT Cell Viability Assay in HepG2 cells - 0 hour (AID 1224889); further: nearly all actives have a fitted effect of over 50% in size; further: potency means the concentration at half of the fitted maximal effect
Procedure, shortened: as §5

[17] = A CellTox Green Cytotoxicity Assay to monitor cytotoxicity in HepG2 cells - 8 hour (AID 1224890); further: nearly all actives have a fitted effect of over 45% in size; further: potency means the concentration at half of the fitted maximal effect
Procedure, shortened: as §4

[18] = qHTS RealTime-Glo MT Cell Viability Assay in HepG2 cells - 8 hour (AID 1224873); further: nearly all actives have a fitted effect of over 55% in size
Procedure, shortened: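 HepG2 cells (600/well) mixed with RealTime-Glo MT reagent, settled 5 h at 37 C/5% CO2 before compound addition. Nonlytic NanoLuc luminescence from viable-cell prosubstrate reduction read repeatedly during 40 h treatment at 37 C.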

[19] = A CellTox Green Cytotoxicity Assay to monitor cytotoxicity in HEK293 cells - 24 hour (AID 1224875)
Procedure, shortened: as §1

[20] = qHTS RealTime-Glo MT Cell Viability Assay in HEK293 cells - 8 hour (AID 1224887); further: nearly all actives have a fitted effect of over 50% in size; further: potency means the concentration at half of the fitted maximal effect
Procedure, shortened: as §3
On the % scale 0 is the no-effect control and ±100 the full control effect.

COc1cc(C(=O)NC2CCN(C)CC2)ccc1Nc1ncc2c(n1)N(C1CCCC1)CC(F)(F)C(=O)N2C
active: Potency [1] 35.7 µM | Potency [2] 2 µM | Potency [3] 0.0179 µM | Potency [4] 44.9 µM | Potency [5] 40 µM | Potency [6] 40 µM | Potency [7] 22.5 µM | Potency [9] 35.7 µM | Potency [11] 25.2 µM | Potency [12] 17.9 µM | Potency [13] 40 µM | Potency [14] 0.1 µM | Potency [15] 17.9 µM | Potency [17] 50.4 µM
inactive: Potency [8] | Potency [10] | Potency [16]

CC(CCC(=O)O)C(=O)O (stereo unspecified)
inactive: Potency [1] | Potency [18] | max response [3] 0% | Potency [19] | Potency [4] | Potency [5] | Potency [6] | Potency [7] | Potency [8] | Potency [9] | Potency [10] | Potency [11] | Potency [12] | Potency [13] | Potency [14] | Potency [20] | Potency [15] | Potency [16] | Potency [17]

CC(CO)CO
inactive: Potency [1] | Potency [2] | max response [3] 3.5% | Potency [19] | Potency [4] | Potency [5] | Potency [6] | Potency [7] | Potency [8] | Potency [9] | Potency [10] | Potency [11] | Potency [12] | Potency [13] | Potency [14] | Potency [20] | Potency [15] | Potency [16] | Potency [17]

COc1ccccc1Oc1c(NS(=O)(=O)c2ccc(C(C)(C)C)cc2)nc(-c2ncccn2)nc1OCCO
inactive: Potency [1] | Potency [18] | max response [3] -19.3% | Potency [19] | Potency [4] | Potency [5] | Potency [6] | Potency [7] | Potency [8] | Potency [9] | Potency [10] | Potency [11] | Potency [12] | Potency [13] | Potency [14] | Potency [20] | Potency [15] | Potency [17]

CC(=O)c1ccc([N+](=O)[O-])cc1
inactive: Potency [1] | Potency [2] | max response [3] 11.2% | Potency [19] | Potency [4] | Potency [5] | Potency [6] | Potency [7] | Potency [8] | Potency [9] | Potency [10] | Potency [11] | Potency [12] | Potency [13] | Potency [14] | Potency [20] | Potency [15] | Potency [16] | Potency [17]

COc1cc(Nc2c(C#N)cnc3cc(OCCCN4CCN(C)CC4)c(OC)cc23)c(Cl)cc1Cl
inactive: Potency [8] | Potency [12] | Potency [15]
active: Potency [1] 21.3 µM | Potency [2] 19 µM | Potency [3] 7.56 µM | Potency [4] 23.9 µM | Potency [5] 21.3 µM | Potency [6] 16.9 µM | Potency [7] 9.52 µM | Potency [9] 21.3 µM | Potency [11] 9.52 µM | Potency [14] 9.52 µM | Potency [20] 23.9 µM

CC1(C)S[C@@H]2[C@H](NC(=O)C(c3ccccc3)S(=O)(=O)O)C(=O)N2[C@H]1C(=O)O (stereo partly specified)
inactive: Potency [1] | Potency [2] | max response [3] 0.0341% | Potency [19] | Potency [4] | Potency [5] | Potency [6] | Potency [7] | Potency [8] | Potency [9] | Potency [10] | Potency [11] | Potency [12] | Potency [13] | Potency [14] | Potency [20] | Potency [15] | Potency [16] | Potency [17]

O=[N+]([O-])c1cc(C2CCCCC2)c(O)c([N+](=O)[O-])c1
active: Potency [2] 27.5 µM | Potency [3] 12.3 µM | Potency [14] 13.8 µM | Potency [16] 38.8 µM
inactive: Potency [1] | Potency [4] | Potency [9] | Potency [10] | Potency [12] | Potency [15] | Potency [17]

COc1ncnc(NS(=O)(=O)c2ccc(N)cc2)c1OC
inactive: Potency [1] | Potency [2] | max response [3] -0.242% | Potency [19] | Potency [5] | Potency [12] | Potency [13] | Potency [14] | Potency [15] | Potency [16]

NCCNCCO
inactive: Potency [1] | Potency [2] | max response [3] 20.2% | Potency [19] | Potency [4] | Potency [5] | Potency [6] | Potency [7] | Potency [8] | Potency [9] | Potency [10] | Potency [11] | Potency [12] | Potency [13] | Potency [14] | Potency [20] | Potency [15] | Potency [17]

O=Cc1c2ccccc2c(Cl)c2ccccc12
inactive: Potency [1] | Potency [2] | Potency [18] | Potency [19] | Potency [4] | Potency [5] | Potency [6] | Potency [8] | Potency [9] | Potency [11] | Potency [12] | Potency [13] | Potency [20] | Potency [15] | Potency [16] | Potency [17]

c1cc(N(CC2CO2)CC2CO2)ccc1Cc1ccc(N(CC2CO2)CC2CO2)cc1 (stereo unspecified)
inactive: Potency [19] | Potency [4] | Potency [8] | Potency [10] | Potency [12] | Potency [15] | Potency [16] | Potency [17]
active: Potency [1] 49 µM | Potency [2] 43.6 µM | Potency [3] 24.5 µM | Potency [14] 43.6 µM

CCCCCC#CC(=O)OC
inactive: Potency [1] | Potency [2] | Potency [19] | Potency [4] | Potency [5] | Potency [6] | Potency [7] | Potency [8] | Potency [9] | Potency [10] | Potency [11] | Potency [12] | Potency [13] | Potency [20] | Potency [15] | Potency [16] | Potency [17]

Nc1cccc2c1CN(C1CCC(=O)NC1=O)C2=O (stereo unspecified)
inactive: Potency [1] | Potency [2] | max response [3] 2.81% | Potency [19] | Potency [4] | Potency [5] | Potency [6] | Potency [8] | Potency [10] | Potency [11] | Potency [12] | Potency [13] | Potency [14] | Potency [20] | Potency [15] | Potency [16] | Potency [17]

COC(=O)c1nc(Cl)c(Cl)nc1N
active: Potency [1] 13.4 µM | Potency [2] 12 µM | Potency [3] 4.77 µM | Potency [5] 10.7 µM | Potency [9] 19 µM | Potency [14] 9.52 µM | Potency [20] 6.74 µM
inactive: Potency [8] | Potency [12] | Potency [16]
